Data taken from paper PMC4552634, “A New Set of Chemical Starting Points with Plasmodium falciparum Transmission-Blocking Potential for Antimalarial Drug Discovery” (PLoS ONE, 2015).
Hit rate of the full screen: of about 13,000 compounds, about 3,200 (25%) showed an effect of 50% or more. The list shows a part of the results.

These compounds were tested on P. falciparum stage V gametocytes. Settings: 48 h, 5 µM; inhibitor.
Parameters: BacTiter-Glo ATP luminescence viability of purified stage V gametocytes in 384-well plates, per cent inhibition versus DMSO

| Structure (SMILES) | % Inhibition |
| --- | --- |
| Cc1ccc(-n2c(=O)c3cccnc3n2CC(=O)Nc2cccc(C)c2C)cc1 [TCMDC-125161] | 23.17% |
| Fc1cc(Cl)ccc1Nc1ccnc2cc(-c3ccc(CN4CCOCC4)o3)ccc12 [TCMDC-138393] | 99.43% |
| CC(C)C(C(=O)Nc1ccc(S(=O)(=O)N(C)C)cc1)c1ccc(Cl)cc1 (stereo not drawn) [TCMDC-125113] | 56.45% |
| CCCCN1CCN(CCCNc2c3ccccc3nc3ccccc23)CC1 [TCMDC-137572] | 99.41% |
| O=C(Nc1ccc(Cl)cc1)Nc1cccc(-c2ccc(-c3nc4ccc(F)cc4[nH]3)cc2)c1 [TCMDC-133183] | 78.47% |
| CCN(CC)CCCC(C)N=C(Nc1ccc(C#N)cc1O)Nc1ccccc1Br (stereo not drawn) [TCMDC-140130] | 34.96% |
| O=C(CNC1CCCCC1)c1ccc(O)c(O)c1 [TCMDC-123961] | 59.16% |
| Cc1ccc(NC(=O)NC2CCN(CCCCCNC(=O)C3CC3c3ccc(Cl)c(Cl)c3)CC2)cc1 (centres unmarked) [TCMDC-136247] | -44.45% |
| COc1ccc(NC(=O)/C=C/c2ccccc2Cl)cc1OCCN1CCC(N2CCCCC2)CC1 [TCMDC-140698] | -6.505% |
| CCOC(=O)c1ccc(OCc2ccc(-c3ccccc3)cc2)cc1 [TCMDC-131397] | 4.826% |
| CC(C)(C)c1nn(-c2ccc(Cl)cc2)c2[nH]c(=O)c(CNC3CCCC3)cc12 [TCMDC-123909] | 44.22% |
| Cc1ccc2[nH]c3ccccc3c(=O)c2c1 [TCMDC-123947] | 19.38% |
| Cc1cccc(-c2cccc3c(NC(=O)N4CCc5cc6nccc(N7CCN8CCC[C@H]8C7)c6cc54)cccc23)n1 [TCMDC-140053] | -32.82% |
| O=C(Nc1ccc(Cn2ncc(N3CCCNCC3)c(Cl)c2=O)cc1)Nc1cc(Cl)cc(Cl)c1 [TCMDC-133326] | -9.301% |
| CN1CCCc2cc(NC(=O)c3cc(-c4ccc(Cl)cc4)cs3)ccc2C1 [TCMDC-134050] | 7.243% |
| O=C(Nc1ccccc1O)c1ccc(Oc2cccc(C(=O)Nc3ccccc3O)c2)cc1 [TCMDC-125220] | -89.02% |
| Cl.NC(=O)c1cnc2cc(-c3ccoc3)ccc2c1Nc1ccc(NC(=O)Nc2ccccc2Cl)cc1 [TCMDC-135442] | 70.72% |
| Cc1cnc(-c2ccc(NC(=O)N3CCc4cc5nccc(N6CCN7CCC[C@H]7C6)c5cc43)c3ccccc23)o1 [TCMDC-140052] | -7.754% |
| CCc1cc(NC(=O)Nc2ccnc3ccccc23)ccc1OC [TCMDC-139354] | 1.366% |
| O=C(Nc1ccc2c(c1)OCO2)NC1CCN(c2ccnc(NCc3ccc(F)cc3)n2)CC1 [TCMDC-133635] | 26.57% |
| CCCCCCCCn1ccc(=N)cc1 [TCMDC-125630] | 13.04% |
| OCc1ccc2nc3c(cc2c1)-c1cccc2cccc-3c12 [TCMDC-137756] | 2.597% |
| O=C(N/C(=C/c1cccc([N+](=O)[O-])c1)c1nc2ccccc2[nH]1)c1cccc(Br)c1 [TCMDC-123667] | 25.9% |

| Structure (SMILES) | % Inhibition |
| --- | --- |
| CCN1CCC(N(Cc2ccc(-c3ccc(C(F)(F)F)cc3)cc2)C(=O)Cn2c(SCc3cccc(F)c3F)cc(=O)c3ccccc32)C1 (centres unmarked) [TCMDC-141301] | 106.2% |
| CC(C)(C)CCN1CCC(CNC(=O)c2cc(-c3cccc(Cl)c3)cs2)C1 (centres unmarked) [TCMDC-134426] | 39.67% |
| Cc1cccc2nc(-c3ccc(-c4ccc(CN5CCCC(N)C5)cc4)s3)[nH]c12.O=C(O)C(F)(F)F (stereo not drawn) [TCMDC-133864] | 61.01% |
| CC(=O)c1ccc(NC(=O)C2c3ccccc3C(=O)N(CC(C)C)C2c2cccs2)cc1 (centres unmarked) [TCMDC-124757] | 58.39% |
| COc1cc2c(c(OC)c1OC)C[C@H]1c3c(cc4c(c3-2)OCO4)CCN1C [TCMDC-138525] | -52.76% |
| CCCCCCN1CCCN(Cc2ccc(C(=O)Nc3ccc(F)c(F)c3)cc2)CC1 [TCMDC-136392] | -27.76% |
| CCN(CCS(C)(=O)=O)Cc1ccc(-c2ccc3ncnc(Nc4ccc(OCc5cccc(F)c5)c(Cl)c4)c3c2)o1 [TCMDC-138533] | -31.95% |
| Cc1ccc(-n2cc(CNCCc3ncc(C)[nH]3)c(-c3ccc(F)cc3)n2)cc1 [TCMDC-124685] | 44.13% |
| Cc1noc(=O)c2ccc(NC(=O)C(O)(CSc3ccccc3)CC(C)C)cc12 (centres unmarked) [TCMDC-135222] | 46.49% |
| Cc1ccc(O)cc1Nc1ccnc2ccc(C(C)(C)C)cc12 [TCMDC-138885] | -11.57% |
| CCOC(=O)NOC(C(=O)O)c1ccccc1 (stereo not drawn) [TCMDC-131406] | -4.765% |
| COc1ccc(-c2cccc(NC(=O)c3ccc(Cl)cc3)c2)cc1CN1CCCC1 [TCMDC-132604] | 46.68% |
| N/C(=N\c1ncccn1)Nc1cccc(Cc2ccccc2)n1 [TCMDC-138948] | -9.706% |
| COc1cc2nc(N3CCC(CNC(=O)c4ccc(OC(F)(F)F)cc4)CC3)nc(N)c2cc1OC.O=C(O)C(F)(F)F [TCMDC-138211] | -26.96% |
| CCCCCC(=O)NCC(NCCCNc1cc(=O)c2ccccc2[nH]1)c1cc(Br)cc(Br)c1 (centres unmarked) [TCMDC-140316] | 24.17% |
| O=C(Nc1nc(-c2ccccn2)cs1)c1ccc(Br)s1 [TCMDC-123868] | 65.77% |
| CCO[C@H]1CN[C@H](C#Cc2cc3c(Nc4ccc(OCc5cccc(F)c5)c(Cl)c4)ncnc3s2)C1 [TCMDC-135170] | 22.02% |
| Cc1nnc(-c2cccc(Nc3ccnc4cc(-c5nccs5)ccc34)c2)o1 [TCMDC-138335] | 93.46% |
| CCN(CC)CCN(Cc1ccc(-c2ccc(C(F)(F)F)cc2)cc1)C(=O)Cn1c(CCc2cc(F)cc(F)c2)nc(=O)c2ccccc21 [TCMDC-140956] | 70.83% |
| CNCCNCc1ccc(-c2cccc(-c3nc4ccc(F)cc4[nH]3)c2)cc1 [TCMDC-132836] | 79.45% |
| Cc1cc(NCCc2ccccc2)nc(/N=C(\N)Nc2cccc(F)c2)n1 [TCMDC-138373] | 55.97% |
| CCCN1CCN(CC(O)CNC(=O)Nc2ccc(Br)cc2)CC1 (centres unmarked) [TCMDC-134638] | 9.49% |
| Cc1cc(N2CCCCC2)nc2ccc(NC(=O)c3cc(=O)c4ccccc4o3)cc12 [TCMDC-123602] | 13.04% |

| Structure (SMILES) | % Inhibition |
| --- | --- |
| CCCN1CCC2(CC1)NC(C(=O)NCCC(C)C)Cc1c2[nH]c2cc(Cl)ccc12 (centres unmarked) [TCMDC-141295] | -32.44% |
| Nc1nccc2ccc(-c3ccc(OCc4ccccc4)cc3)cc12 [TCMDC-133423] | 12.93% |
| COc1ccc(-c2nc3nc4ccccc4cc3[nH]2)c(OCC(O)CNC(C)C)c1 (centres unmarked) [TCMDC-137443] | 26.08% |
| O=C(NCCCCN1CCC(c2c[nH]c3ccc(-c4ccccc4)cc23)CC1)c1ccc(-c2ccccc2)cc1 [TCMDC-139064] | 108.8% |
| CCCC1N=C(N)N=C(N)N1c1ccc(C)cc1 (centres unmarked) [TCMDC-131297] | 8.167% |
| CCOc1ccccc1C=CC(=O)Nc1ccc2nc(N3CCN(C)CC3)cc(C)c2c1 [TCMDC-123801] | -1.147% |
| COc1ccc(-n2nc(C)c3c2NC(=O)CC3c2ccccc2OCc2ccccc2F)cc1 (centres unmarked) [TCMDC-124907] | 2.012% |
| CC[C@H](C)CNC(=O)c1ccnc(-c2ccc(CNCCCc3ccccc3)cc2)c1 [TCMDC-134251] | 81.79% |
| CC1(C)N=C(N)N=C(N)N1OCCOc1ccc(Cc2ccccc2)cc1 [TCMDC-131618] | 0.9057% |
| Cc1ccccc1C1CCN(C2CCC(NC(=O)c3cc(-c4ccccc4)oc3C)CC2)CC1 (centres unmarked) [TCMDC-134112] | -36.13% |
| O=C(Nc1ccc(OC2CCN(Cc3ccsc3)C2)c(Cl)c1)c1ccc(F)cc1 (stereo not drawn) [TCMDC-133952] | 22.72% |
| O=C(O)C(F)(F)F.O=C(O)CCc1ccc(-c2c[nH]c3ncc(-c4ccc5ncccc5c4)cc23)cc1 [TCMDC-136336] | 14.57% |
| CN(C)c1cc(NC(=O)Nc2ccccc2)c2ccccc2n1 [TCMDC-123521] | 30.25% |
| Cc1cc(OCCCN=C(N)c2ccc3ccccc3c2)c(C(C)C)cc1Cl [TCMDC-137527] | 57.09% |
| O=S(=O)(Nc1cccc(CCN2CCCCC2CCN2CCCC2)c1)c1ccc(-c2ccccc2)cc1 (stereo not drawn) [TCMDC-134093] | 39.18% |
| CC[C@H]1CN2CC[C@@H]1C[C@H]2[C@H](O)c1cc(N2CCC(O)(c3ccccc3)CC2)nc2ccc(OC)cc12 [TCMDC-141438] | 44.1% |
| CCOc1cc(C(C)C)ccc1C1CCN(CCCCNC(=O)c2ccc(NC(=O)c3ccc(Cl)cc3)cc2)CC1 [TCMDC-138385] | 20.72% |
| Cc1c(C(=O)Nc2cc(Sc3ccc(F)cc3)cc([N+](=O)[O-])c2)sc2ncn(Cc3ccccc3F)c(=O)c12 [TCMDC-125703] | 1.963% |
| Cc1ccc2c(OCCN3CCC(Cc4ccc5c(c4)NC(=O)CO5)CC3)cc(F)cc2n1 [TCMDC-141356] | 22.38% |
| CC(C)CNCc1ccc(OCc2cccc(COc3ccc(CNCC(C)C)cc3I)c2)c(I)c1 [TCMDC-137260] | 108.7% |
| COc1cc(F)c2nccc([C@@H](O)CN3CCC(NC(=O)OCc4ccccc4)C(F)C3)c2c1 (some centres unmarked) [TCMDC-141734] | -30.04% |
| CCc1nc2ccc(C(=O)OC)nc2n1Cc1ccc2oc(-c3ccccc3N)c(Br)c2c1 [TCMDC-131989] | 82.84% |
